# Measurements from the supplement of paper PMC3334620.
# The full ranking holds about 33,000 sequences; the median of “E-score (-0.5 to 0.5)” is about -0.013, and the highest 2% start at about 0.3. For the sample, the highest values were picked, then their nearest neighbours and some sequences at random.
# Target: T1, Msn1 (UniProt P22148)
# T1 sequence: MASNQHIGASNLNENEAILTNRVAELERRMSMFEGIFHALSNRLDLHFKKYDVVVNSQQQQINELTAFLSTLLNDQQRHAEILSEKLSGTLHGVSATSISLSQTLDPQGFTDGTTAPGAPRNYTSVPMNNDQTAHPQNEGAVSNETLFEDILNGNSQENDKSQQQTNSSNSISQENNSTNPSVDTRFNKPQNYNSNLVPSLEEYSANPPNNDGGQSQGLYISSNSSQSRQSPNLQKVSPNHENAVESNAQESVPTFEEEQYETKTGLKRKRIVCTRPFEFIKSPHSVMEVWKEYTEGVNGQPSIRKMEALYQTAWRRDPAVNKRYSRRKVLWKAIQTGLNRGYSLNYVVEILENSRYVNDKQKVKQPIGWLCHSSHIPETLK
# Experiment: PBM E-score (8-mer binding enrichment) (E-score (-0.5 to 0.5)); higher = stronger / more preferred TF binding
# Details: protein concentration: 200 nM; construct: GST-full length
# Method: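 Universal 'all 10-mer' protein binding microarrays (Agilent AMADID 015681) probed with GST-tagged S. cerevisiae TFs (full-length or DBD) made by in vitro transcription/translation (PURExpress), about 100-200 nM. Bound TF was detected with fluorescent anti-GST. Each ungapped 8-mer (which stands for itself and its reverse complement) is scored by the PBM enrichment score (E-score), a modified Wilcoxon-Mann-Whitney statistic from -0.5 to +0.5, computed with the Universal PBM Analysis Suite. Scale: above 0.35 generally sequence-specific binding.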
row,Sequence,PBM E-score
1,AATCTGGG,-0.203
2,ACTGTCGG,-0.0418
3,ATTTATAA,0.322
4,ACAGACAG,0.222
5,CTTCAGGC,-0.0893
6,CAATTGTG,-0.00904
7,AATAGGAA,0.102
8,CTACAAAA,0.0933
9,ACGGGACT,0.0899
10,CCATGTCA,0.164
11,ACCTAAGG,-0.14
12,ATGACAGG,0.105
13,AAGACAGG,0.0873
14,GCGGATCA,-0.116
15,GAGTCATC,-0.114
16,CGATGAGC,-0.17
17,ATGTCTTC,0.293
18,CGGACAAC,0.369
19,TCCGAGAA,0.346
20,AGCTCACA,-0.111
21,AACGAGCT,-0.0712
22,ACAAATAA,0.307
23,AGGAATTC,-0.0844
24,AAATTGTA,0.222
25,AGGGTAAG,0.00826

row,Sequence,PBM E-score
1,GACCCGAC,-0.0784
2,GTGAGACA,0.315
3,TCATTTAA,0.132
4,AAGTCCAG,0.244
5,GCCTTCCA,-0.367
6,GCCTTCGC,-0.098
7,ACCGACAA,0.268
8,ATGACAGC,0.149
9,CCATGTAC,0.216
10,ATTAGCTA,-0.086
11,AACTTGTC,0.391
12,ATTAGGAA,-0.00879
13,GACATGAA,0.308
14,GAGTGTGC,0.0104
15,GTAAAGTA,0.0255
16,CATATGAC,0.143
17,ACTTACTG,-0.113
18,ATCGTCTA,0.0246
19,CACACAAA,0.115
20,GAGTAGGA,-0.151
21,TCAAATAA,0.234
22,CCATTTAC,0.0112
23,ATGGACAA,0.485
24,AAGACAAG,0.343
25,CACAGGAA,0.0261

row,Sequence,PBM E-score
1,AACATGGA,0.159
2,CACATGTG,-0.149
3,TACGGGGA,-0.11
4,AACCTGGT,0.00051
5,CGAAGATC,-0.0505
6,AAAAGACC,0.00338
7,ACAAATCC,0.265
8,AAATGACA,0.278
9,CGCAAAGC,0.0415
10,AAGTCTAG,-0.107
11,ACTGGACA,0.374
12,TTGAGCAA,-0.0524
13,CTGCTCAA,0.0116
14,TACGGAGA,-0.0508
15,GGATGGAC,0.178
16,AACATAAC,0.0281
17,ATTTGTAC,0.46
18,CTGTCCTA,0.346
19,CGGTAGTC,-0.00298
20,ATAAAGTA,0.243
21,AAACTGCT,-0.222
22,AAAGTCGT,0.223
23,AGCGAATG,-0.207
24,GATGTCGC,0.0908
25,GGTCCGGA,0.216

row,Sequence,PBM E-score
1,ATAGAGCG,-0.0637
2,CCAGCATC,-0.148
3,CAGATGTC,0.347
4,ACGAGGAC,0.324
5,TACAAAAA,0.264
6,TAGACGAA,0.0138
7,TACGGAAA,0.17
8,AGGACACG,0.467
9,CCAATGTC,0.328
10,CTTCATCA,-0.143
11,CGCCAGGC,-0.174
12,CGGGACGA,0.115
13,AGTCGCTA,-0.0278
14,CACTTTCC,-0.221
15,AAGTGTCG,0.126
16,ATGGGACA,0.429
17,CTGGACAA,0.43
18,TACAAGTA,0.0835
19,ACAGCCGA,-0.16
20,AAAAGTCC,0.467
21,TAACATAA,0.214
22,CCCTTGTC,0.204
23,AAATGTTA,0.165
24,GATAGACC,-0.0609
25,GTACAAAA,0.416

row,Sequence,PBM E-score
1,AACAAAAG,0.101
2,AACAAATA,0.211
3,CCACAACC,-0.0582
4,AGTTTTTC,0.0155
5,GGCCGAAC,-0.239
6,ATGTGTCC,0.438
7,CAGTTGTC,0.32
8,ATGCGTGC,-0.0193
9,GGGACACA,0.449
10,GCGCCTAA,0.129
11,CACCTTCG,-0.0896
12,ACGAGTAT,-0.134
13,ATCGTGCC,0.0402
14,CGTTTGAC,0.12
15,GTGTACAC,0.162
16,CTTTGGAC,0.262
17,CTGTCACC,-0.0649
18,AAGCGCCC,-0.264
19,AAGGGCAG,-0.102
20,AAAAGTAA,0.25
21,GACGCGAA,0.0618
22,AATGTCGT,0.442
23,AGAGTCCT,-0.0894
24,ATTGTTAA,0.0881
25,CTGTCTAA,0.111

row,Sequence,PBM E-score
1,AGGACTTA,0.36
2,TACTCGAA,-0.00961
3,ATCGAAAT,-0.151
4,CGAGACAA,0.365
5,ATCCTATG,-0.0491
6,ACTAAAAC,0.14
7,GACAATTA,0.426
8,CAGACATA,0.366
9,TTAGATAA,0.0312
10,ATTGGACC,-0.101
11,GAATGTGA,0.076
12,ACAATCTA,0.0825
13,TAGTTTGA,0.113
14,CTTCCGGA,0.132
15,CTGAACTC,-0.0622
16,CCTTTGTA,0.163
17,AAGTCCCG,0.283
18,ATTAATTA,0.0938
19,GATTCCGC,0.0634
20,AAATATAC,0.0952
21,AATATTAT,0.208
22,ATACAAAA,0.2
23,ATGTCCGC,0.44
24,CACATATC,0.0551
25,CTACTAGA,-0.0895

row,Sequence,PBM E-score
1,CATAAAAA,0.181
2,CCGTTGCA,0.0113
3,ATGTACCC,0.115
4,GATGTCCA,0.458
5,ATCCATTA,0.0133
6,GTCCGAGA,0.326
7,GAAGGGCC,-0.143
8,GGACATCC,0.475
9,ACGACACG,0.206
10,GTGTCACA,0.261
11,GCGTCTAC,-0.0433
12,CCCTCTGA,-0.174
13,GATAGGCA,-0.0844
14,TAAGTCCA,0.26
15,AAGGACGA,0.0414
16,ATGTCCAG,0.457
17,CACGGCTG,-0.156
18,ACAAATTA,0.357
19,CCACTTAC,-0.133
20,CGGGGACC,-0.1
21,GGCGGCCA,-0.161
22,AGCGGACA,0.359
